Experimental data taken from PubChem BioAssay (Tox21).
Inconclusive results are not listed. Calls of active or inactive are those of the source. Calls come from the whole dose curve; as a rule, active = well fitted cell-killing curve with a large enough effect in the repeat runs; inconclusive = weak or mixed curves, or effect the other way; inactive = flat fitted curve, though single readings scatter. Non-standard residues stand in square brackets, D forms with d. Residues, ends and D or L forms follow the SMILES beside them. *: point of attachment. Sta = CC(C)C[C@H](N)[C@@H](O)CC(=O)O; Isovaleryl = CC(C)CC(=O)*

Assay: qHTS RealTime-Glo MT Cell Viability Assay in HEK293 cells - 32 hour (AID 1224868); note: top concentration of the series differs between compounds; nearly all actives have a fitted effect of over 50% in size
Conditions: RealTime-Glo luminescence; series mostly up to 76.8 µM; activity change, negative = cytotoxic: at the top concentration
Excerpt: National Center for Advancing Translational Sciences [NCATS]
NIH Chemical Genomics Center [NCGC]
U.S. Environmental Protection Agency [EPA]
National Institutes of Environmental Health Sciences [NIEHS]
National Toxicology Program [NTP]
U.S. Food and Drug Administration [FDA]
Measure of cell viability is critical in the cell-base assay. Analysis of cell viability is necessary for the characterization of cell responses to cytotoxic drugs and environmental stress. A RealTime-Glo MT Cell Viability Assay to monitor cell viability in real time of continues cell culture during 40 hours of compound treatment was used to screen Tox21 10K library compounds in Hek293 cells. The RealTime-Glo MT Cell Viability Assay is a nonlytic, homogeneous, bioluminescent method to measure cell viability in real time using a simple, plate-based method. The assay involves adding NanoLuc luciferase and a cell-permeant prosubstrate to cells in culture. Viable cells reduce the proprietary prosubstrate to generate a substrate for NanoLuc luciferase. This substrate diffuses from cells into the surrounding culture medium, where it is rapidly used by the NanoLuc Enzyme to produce a luminescent signal. The signal correlates with the number of viable cells, making the assay well suited for cytotoxicity studies.
Tox21 Assay Protocol Summary:
The mixture of Hek293 cell suspension and reagents were dispensed at 600cells/6 ul/well in 1536-well tissue culture treated black solid bottom plates using a Multidrop dispenser. After the assay plates were incubated at a 37 C/5% CO2 incubator for 5 hours, 23 nL of compounds dissolved in DMSO, positive and negative controls was transferred to the assay plate by a pintool work station. The plates were incubated at 37 C for 40 hours. The luminescence intensity were measured at 0h, 8h, 16h, 24h, 32h and 40h time points using ViewLux plate reader during compound treatment.
% is set by controls: 0 for no effect and ±100 for the full control effect.

Compound | activity change, negative = cytotoxic
CCCCC(CC)CCC(CC(C)C)OS(=O)(=O)O (stereo not given) | 1.78% (inactive)
CC(=O)OC/C=C(/C)CCC=C(C)C | 1.58% (inactive)
CCCCCCCCCCCCCCBr | 3.77% (inactive)
CCC(=O)OCCOc1ccccc1 | 4.34% (inactive)
CCCc1ccc(O)c(OC)c1 | 7.91% (inactive)
N#CC1(N)CCCCC1 | 8.14% (inactive)
CC(=O)SC[C@@H](C)C(=O)N1CCC[C@H]1C(=O)N[C@@H](Cc1ccccc1)C(=O)O | 3.35% [at 35.3 µM] (inactive)
CC(=O)Nc1ccc(S(=O)(=O)Nc2cc(C)on2)cc1 | 2.25% [at 35.3 µM] (inactive)
Cc1cc2c(cc1CC(=O)c1sccc1S(=O)(=O)Nc1onc(C)c1Cl)OCO2 | 4.03% [at 35.3 µM] (inactive)
N=C(N)N | -1.19% [at 35.3 µM] (inactive)
COc1ccc(Cl)cc1C | 29.7% (inactive)
CC(C)(C)OC=O | 12% (inactive)
Cc1cc(O)c(Cl)cc1C | -2.11% (inactive)
O=C(O)CCCCCCCCCC(=O)O | 1.28% (inactive)
CC(=O)Nc1ccc(OCCOCCOc2ccc(NC(C)=O)cc2)cc1 | -2.5% [at 35.3 µM] (inactive)
C=CCOC(=O)CCCCCCCC | 16.5% (inactive)
CCCCCC(CC)OC(=O)CCCOc1ccc(Cl)cc1Cl (stereo not given) | 0.115% (inactive)
CCCCN1C(=O)c2ccccc2C1=O | -6.13% (inactive)
Cc1cc(=O)oc2cc(O[C@@H]3SC[C@@H](O)[C@H](O)[C@H]3O)ccc12 | -3.25% [at 35.3 µM] (inactive)
CC(=O)/C=C/C=C1/C2CCC(C2)C1(C)C (stereo not given) | 4.69% [at 35.3 µM] (inactive)

Compound | activity change, negative = cytotoxic
CC(C)CC(=O)N[C@H](C(=O)N[C@H](C(=O)N[C@@H](CC(C)C)[C@@H](O)CC(=O)N[C@@H](C)C(=O)N[C@@H](CC(C)C)[C@@H](O)CC(=O)O)C(C)C)C(C)C (Isovaleryl-VV[Sta]A[Sta]-OH) | 13.9% [at 35.3 µM] (inactive)
CC(C)(C)c1ccc(N)cc1 | -5.61% (inactive)
CNC(C)=O | 3.42% (inactive)
Nc1ccc(C(=O)NCC(=O)O)cc1 | -1.02% [at 35.3 µM] (inactive)
N=C(N)N1CCc2ccccc2C1 | 0.854% [at 6.97 µM] (inactive)
CC(O)C(CO)C(C)O (stereo not given) | -0.973% (inactive)
CC[N+](C)(CC)CC | 12.9% (inactive)
COCCCOc1cc(C[C@@H](C[C@H](N)[C@@H](O)C[C@H](C(=O)NCC(C)(C)C(N)=O)C(C)C)C(C)C)ccc1OC | 0.422% [at 35.3 µM] (inactive)
Cc1ccc(NC(N)=O)cc1 | 9.37% (inactive)
c1cc2ccc3ccc4ccc5cccc6c(c1)c2c3c4c56 | 0.861% [at 2.72 µM] (inactive)
CCCC(=O)CC | 8.83% (inactive)
N#Cc1cc(NC(=O)C(=O)O)c(Cl)c(NC(=O)C(=O)O)c1 | -1.61% [at 35.3 µM] (inactive)
CN(C)c1ccncc1 | -14.6% (inactive)
O=C(CCBr)N1CCN(C(=O)CCBr)CC1 | -1.09% [at 35.3 µM] (inactive)
O=Cc1ccccc1S(=O)(=O)O | 5.27% (inactive)
O=C[C@@H](O)[C@H](O)[C@H](O)CO | 0.0675% (inactive)
CNCCc1ccccn1 | 0.774% [at 35.3 µM] (inactive)
NCC1CCC(C(=O)Oc2ccc(CCC(=O)O)cc2)CC1 (stereo not given) | 9.14% [at 35.3 µM] (inactive)
CCCCCCCCCCCCCCCC/C=C/C1CC(=O)OC1=O (stereo not given) | -0.278% [at 35.3 µM] (inactive)
CC(=O)SCC(CC(=O)c1ccc(C)cc1)C(=O)O (stereo not given) | 1.12% [at 35.3 µM] (inactive)
